PubChem BioAssay AID1159580 (chemical genetic matrix, 2015)
Screen size: about 5,500 compounds; about 2,000 (36%) were called active. Another 18% or so got no clear call; they are omitted. No stated cut-off is given here; in the data, active means normalized growth mostly below about 0.91 (no sharp cut-off); inconclusive means no clear call, values can overlap the other calls; inactive means mostly above about 0.92. The list shows a part of the results.

Assay: chemical genetic growth profiling, strain panel (AID 1159580);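 further: tested at 20 µM; growth read once vehicle control cultures reached saturation at 30 °C; 1 = growth at the plate median or of vehicle wells; lower values mean less growth of the strain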
Settings: S. cerevisiae deletion strains, growth OD

Measured: normalized growth

O=C1Nc2ccccc2/C1=C\c1cccc([N+](=O)[O-])c1
inactive: locus YAR019C, strain CDC15, hits give low values 0.974 | locus YBL105C, strain PKC1, hits give low values 0.967 | locus YBR135W, strain CKS1, hits give low values 0.974 | locus YBR136W, strain MEC1, hits give low values 0.972 | locus YBR160W, strain CDC28, hits give low values 0.979 | locus YDL017W, strain CDC7, hits give low values 0.97 | locus YDL028C, strain MPS1, hits give low values 0.971 | locus YDL101C, strain DUN1, hits give low values 0.97 | locus YDL108W, strain KIN28, hits give low values 0.968 | locus YDL132W, strain cdc53, hits give low values 0.962 | locus YDL214C, strain PRR2, hits give low values 0.983 | locus YDR052C, strain DBF4, hits give low values 0.97 | locus YDR054C, strain cdc34, hits give low values 0.957 | locus YDR226W, strain ADK1, hits give low values 0.969 | locus YDR477W, strain SNF1, hits give low values 0.971 | locus YER123W, strain YCK3, hits give low values 0.985 | locus YER133W, strain GLC7, hits give low values 1 | locus YFL009W, strain cdc4, hits give low values 0.965 | locus YFL029C, strain CAK1, hits give low values 0.982 | locus YFR003C, strain YPI1, hits give low values 0.965 | locus YFR019W, strain FAB1, hits give low values 0.987 | locus YFR028C, strain CDC14, hits give low values 0.961 | locus YGR040W, strain KSS1, hits give low values 0.967 | locus YGR052W, strain FMP48, hits give low values 1.02 | locus YGR092W, strain DBF2, hits give low values 0.921 | locus YHR030C, strain SLT2, hits give low values 0.959 | locus YHR079C, strain IRE1, hits give low values 0.913 | locus YHR082C, strain KSP1, hits give low values 1.06 | locus YHR205W, strain SCH9, hits give low values 0.848 | locus YIL147C, strain SLN1, hits give low values 0.967 | locus YJL095W, strain BCK1, hits give low values 0.955 | locus YJL128C, strain PBS2, hits give low values 0.923 | locus YJL157C, strain FAR1, hits give low values 0.985 | locus YJR016C, strain ILV3, hits give low values 0.967 | locus YJR066W, strain TOR1 (second series), hits give low values 0.981 | locus YJR066W, strain TOR1, hits give low values 1.05 | locus YKL048C, strain ELM1, hits give low values 0.971 | locus YKL067W, strain YNK1, hits give low values 0.995 | locus YKL101W, strain HSL1, hits give low values 0.967 | locus YKL193C, strain SDS22, hits give low values 0.963 | locus YKL203C, strain TOR2, hits give low values 1.05 | locus YLR113W, strain HOG1, hits give low values 0.939 | locus YLR133W, strain CKI1, hits give low values 0.975 | locus YLR403W, strain SFP1, hits give low values 0.907 | locus YML070W, strain DAK1, hits give low values 0.993 | locus YMR001C, strain CDC5, hits give low values 0.97 | locus YMR205C, strain PFK2 (second series), hits give low values 0.994 | locus YMR277W, strain FCP1, hits give low values 0.969 | locus YNL006W, strain LST8, hits give low values 0.979 | locus YNL020C, strain ARK1, hits give low values 0.959 | locus YNL161W, strain CBK1, hits give low values 0.965 | locus YNL183C, strain NPR1, hits give low values 1.05 | locus YNL207W, strain RIO2, hits give low values 0.963 | locus YNL222W, strain SSU72, hits give low values 0.986 | locus YNL307C, strain MCK1 (second series), hits give low values 0.957 | locus YOL078W, strain AVO1, hits give low values 0.966 | locus YOL136C, strain PFK27, hits give low values 0.985 | locus YOR061W, strain CKA2, hits give low values 0.991 | locus YOR119C, strain RIO1, hits give low values 1.07 | locus YOR231W, strain MKK1, hits give low values 1.04 | locus YOR329C, strain SCD5, hits give low values 0.973 | locus YPL031C, strain PHO85, hits give low values 0.972 | locus YPL153C, strain RAD53, hits give low values 0.992 | locus YPL204W, strain HRR25, hits give low values 0.968 | locus YPL209C, strain IPL1, hits give low values 0.974 | locus YPL256C, strain CLN2, hits give low values 0.954 | locus YPR025C, strain CCL1, hits give low values 0.978 | locus YPR106W, strain ISR1, hits give low values 0.973 | locus YPR111W, strain DBF20, hits give low values 0.966 | strain NNK1, hits give low values 0.967 | strain TSCII, hits give low values 0.963
